Experimental data taken from PubChem BioAssay (NCATS).
Results filed as inconclusive are left out. The source made the active and inactive calls. Unless noted, calls follow the shape of the dose curve; as a rule, active = well fitted curve in the direction sought with a large enough effect; inconclusive = small, poorly fitted or top-dose-only effect, or another doubt; inactive = no such curve, though single readings can be large; an effect the other way counts as inactive or inconclusive.

Key:
[1] = qHTS for differential inhibitors of proliferation of Plasmodium falciparum line 7G8 (AID 1815);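 also: parasite growth measured after three days of incubation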; also: potency is read from the fitted curve at half-maximal effect
[2] = qHTS for differential inhibitors of proliferation of Plasmodium falciparum line 3D7 (AID 1876); also: potency is read from the fitted curve at half-maximal effect
[3] = qHTS for differential inhibitors of proliferation of Plasmodium falciparum line D10 (AID 1877);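 also: parasites grown with compound for 72 h before DNA staining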; also: potency is read from the fitted curve at half-maximal effect
[4] = qHTS for differential inhibitors of proliferation of Plasmodium falciparum line W2 (AID 1883); conditions: Potency: Plasmodium falciparum W2 proliferation inhibition;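 also: parasites grown with compound for 72 h before lysis and staining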; also: potency is read from the fitted curve at half-maximal effect
[5] = qHTS for differential inhibitors of proliferation of Plasmodium falciparum line HB3 (AID 1886); conditions: Potency: Plasmodium falciparum HB3 proliferation inhibition;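 also: parasites grown with compound for 72 h before SYBR Green readout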; also: potency is read from the fitted curve at half-maximal effect
[6] = Validation screen for inhibitors of Lassa infection (AID 463096; calls by dose curve; also: potency is read from the fitted curve at half-maximal effect)
[7] = target: M-phase phosphoprotein 8 (Homo sapiens) (UniProt Q99549); test: qHTS Validation Assay for Inhibitors for MPP8 Chromodomain Interactions with Methylated Histone Tails (AID 488949); also: nearly all actives have a fitted effect of over 55% in size; also: potency is read from the fitted curve at half-maximal effect
Chain of M-phase phosphoprotein 8 (Homo sapiens) (Q99549 whole entry, looked up): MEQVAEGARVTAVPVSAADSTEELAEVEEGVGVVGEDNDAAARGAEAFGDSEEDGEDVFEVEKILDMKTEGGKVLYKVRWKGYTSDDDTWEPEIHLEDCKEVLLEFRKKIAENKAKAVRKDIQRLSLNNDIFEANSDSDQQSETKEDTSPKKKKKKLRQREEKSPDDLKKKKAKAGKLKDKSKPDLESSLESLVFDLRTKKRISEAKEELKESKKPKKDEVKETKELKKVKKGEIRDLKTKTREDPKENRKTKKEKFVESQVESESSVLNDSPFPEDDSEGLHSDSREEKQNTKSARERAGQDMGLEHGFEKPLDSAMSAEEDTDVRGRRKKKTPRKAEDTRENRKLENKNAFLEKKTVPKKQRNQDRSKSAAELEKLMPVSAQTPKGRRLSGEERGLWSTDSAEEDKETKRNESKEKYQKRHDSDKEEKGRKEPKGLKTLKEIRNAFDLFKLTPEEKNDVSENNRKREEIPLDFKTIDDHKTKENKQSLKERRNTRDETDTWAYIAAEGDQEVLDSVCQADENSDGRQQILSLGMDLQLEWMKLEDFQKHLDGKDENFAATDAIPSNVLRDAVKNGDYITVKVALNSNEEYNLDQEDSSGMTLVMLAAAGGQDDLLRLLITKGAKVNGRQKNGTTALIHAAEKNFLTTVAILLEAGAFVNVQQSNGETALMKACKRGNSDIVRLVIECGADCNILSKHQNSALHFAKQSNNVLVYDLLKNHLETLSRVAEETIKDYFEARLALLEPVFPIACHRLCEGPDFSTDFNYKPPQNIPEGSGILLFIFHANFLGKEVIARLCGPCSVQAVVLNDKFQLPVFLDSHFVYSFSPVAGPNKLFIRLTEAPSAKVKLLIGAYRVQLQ
Outline: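 Chemiluminescent proximity assay: histidine-tag capture via nickel acceptor beads, biotin peptide via streptavidin donor beads. Protein and peptide each at 50 nM, pH 7.4, with 30 min incubations at room temperature for complex formation, compound exposure and bead binding.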

[8] = target: Vitamin D3 receptor (Homo sapiens) (UniProt P11473); test: qHTS assay for small molecule antagonists of vitamin D receptor signaling (AID 588541; calls by dose curve;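 also: receptor activated by calcitriol during compound treatment; series mostly up to about 77 µM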)
Chain of Vitamin D3 receptor (Homo sapiens) (P11473 whole entry, looked up): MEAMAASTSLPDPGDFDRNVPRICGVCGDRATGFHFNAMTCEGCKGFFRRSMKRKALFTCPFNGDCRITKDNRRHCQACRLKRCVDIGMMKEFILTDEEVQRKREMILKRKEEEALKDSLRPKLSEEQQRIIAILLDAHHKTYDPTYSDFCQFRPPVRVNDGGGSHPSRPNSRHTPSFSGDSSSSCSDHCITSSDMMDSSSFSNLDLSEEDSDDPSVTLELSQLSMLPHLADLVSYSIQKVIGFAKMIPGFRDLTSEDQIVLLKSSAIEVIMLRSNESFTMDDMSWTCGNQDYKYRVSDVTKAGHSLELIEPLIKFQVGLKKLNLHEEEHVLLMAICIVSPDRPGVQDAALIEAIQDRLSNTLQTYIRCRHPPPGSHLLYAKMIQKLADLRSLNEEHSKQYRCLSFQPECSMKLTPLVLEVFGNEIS
Outline: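 Antagonist-mode beta-lactamase reporter assay: HEK293T VDR-UAS-bla cells were exposed to titrated compound alongside 1-alpha,25-dihydroxyvitamin D3 at 3 nM final for 16 h. Values were normalized to the 50 nM agonist control and DMSO basal, with IC50 and efficacy from Hill equation fits.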

[9] = target: Vitamin D3 receptor (Homo sapiens) (UniProt P11473); test: qHTS assay for small molecule agonists of vitamin D receptor signaling (AID 588543; calls by dose curve)
Outline: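 Measured: β-lactamase reporter activity (CCF4, 405 nm excitation, 460/530 nm emission) in HEK293T VDR-UAS-bla cells after 16 h compound exposure at 37 °C. Normalization against 50 nM 1α,25-dihydroxyvitamin D3 and DMSO; Hill-fit EC50.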

[10] = qHTS assay for small molecule agonists of the antioxidant response element (ARE) signaling pathway (AID 651741; active = well fitted activation curve with a large enough effect in the signal ratio; the % refers to the signal ratio; also: potency is read from the fitted curve at half-maximal effect)
Outline: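 Agonist activity is measured as ARE-driven beta-lactamase expression in a stable HepG2 reporter line, using 16 h compound treatment at 37 C and a FRET substrate fluorescence readout after 2 h.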

Measured: Potency

C[C@]12CC[C@H](OS(=O)(=O)O)CC1=CCC1C2CC[C@]2(C)C(=O)CC[C@@H]12 (some centres undefined)
not listed: [8] | [9] | [10]
inactive: all other assays above

COc1ccc2c(c1O)-c1cccc3c1C(C2)N(C)CC3 (centres undefined)
inactive: [6]
active: [1] 8.91 µM | [2] 10 µM | [3] 14.1 µM | [4] 7.94 µM | [5] 12.6 µM | [7] 44.7 µM

C/C=C(/C)C(=O)O[C@H]1C(C)=C2C([C@@H]1OC(=O)CCCCCCC)[C@@](C)(OC(C)=O)C[C@@H](OC(=O)CCC)[C@@]1(O)[C@H]2OC(=O)[C@@]1(C)O (some centres undefined)
inactive: [7]
active: [1] 4.47 µM | [2] 4.47 µM | [3] 10 µM | [4] 3.55 µM | [5] 10 µM | [6] 3.16 µM

CCCCN1C2CCC1CC(OC(c1ccc(F)cc1)c1ccc(F)cc1)C2 (centres undefined)
active: [1] 2 µM | [2] 0.891 µM | [3] 2.24 µM | [4] 0.631 µM | [5] 1 µM | [6] 10 µM
inactive: [7]

O=C(O)C1C2CCC(O2)C1C(=O)O (centres undefined)
active: [10] 27.3 µM
not listed: [3] | [4] | [5]
inactive: all other assays above

COc1ccc2c3c1O[C@H]1C(=O)CC[C@@]4(O)C(C2)N(CC2CC2)CCC314 (some centres undefined)
active: [4] 11.2 µM
inactive: [2] | [3] | [5] | [6] | [7]

Oc1cc2c(cc1O)[C@H]1c3ccccc3CNC1CC2 (some centres undefined)
active: [1] 10 µM | [3] 11.2 µM | [4] 10 µM | [5] 11.2 µM | [7] 25.1 µM
inactive: [6]

C[C@H]1C2Cc3ccc(O)cc3[C@]1(C)CCN2CC1CC1
inactive: [2] | [3] | [5] | [6] | [7]
active: [4] 2.82 µM

CC(C)(O)C1C2OC(=O)C1[C@]1(O)C[C@H]3O[C@]34C(=O)O[C@H]2[C@]14C (some centres undefined) (tested in a mixture with another compound)
not listed: [8] | [9] | [10]
inactive: all other assays above

Oc1ccc2c3c1O[C@H]1[C@@H](O)CC[C@@]4(O)C(C2)N(CC2CCC2)CCC314 (some centres undefined)
inactive: [1] | [2] | [3] | [5] | [6] | [7]

COC(=O)C(N)CCCN=C(N)N[N+](=O)[O-] (centres undefined)
not listed: [8] | [9] | [10]
inactive: all other assays above

CCCN(CCC)[C@@H]1CCc2c(F)ccc(O)c2C1
inactive: [6]
active: [1] 1.12 µM | [2] 1.58 µM | [3] 2.24 µM | [4] 0.891 µM | [5] 1.41 µM
